Assay outcomes deposited in PubChem by National Center for Advancing Translational Sciences (NCATS).
Shown are actives, neighbours in structure and some others; about 1.7% of the full set was active somewhere.
TRPML1 agonist – activates the human TRPML1 channel; TRPML1-expressing cells, Ca2+ dye fluorescence, FDSS; 410,000 compounds, 0.12% hits; activation, % (concentration not given with the values); in the data active = activation above about 50%; inconclusive = mostly about 30% to 49%; note: 0% is about no effect
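Cells: TRPML1-DL, 1X Tet inducer, ~16 h at 37 degrees C/5% CO2. Dye: ABD Ca8 no-wash + quencher, 45-90 min RT. Read: 10 s baseline, compound add, 110 s agonist phase; 54-4 EC80 (4uM final), 110 s antagonist phase.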
TRPML1 blocker – blocks the human TRPML1 channel. Q9GZU1. TRPML1-inducible cells, Ca2+ dye fluorescence, FDSS; hits give low values; inhibition of EC80 agonist-evoked calcium signal. AID 624415. 390,000 compounds, 0.02% hits. activity change, negative = inhibition, % (concentration not given with the values); in the data active = activity change below about -50%; inconclusive = between about -30% and that limit;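 note: stimulus is agonist 54-4 at its EC80 concentration; % is set by controls: 0 for no effect and ±100 for the full control effect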
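TRPML1-DL cells, Tet-induced overnight (~16 h, 37 °C) at 1,500 cells/well, were loaded with Ca8 no-wash dye plus quencher for 45-90 min at room temperature. Compounds were pinned during FDSS kinetic reading; agonist 54-4 at EC80 (4 uM final) then added.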
KCNH2 3.1 inh – inhibitors of human KCNH2 3.1 potassium channel isoform; U2OS KCNH2 3.1, thallium flux FluxOr; hits give low values; activity change, % (tested at about 1.8 µM); 340,000 compounds, 0.95% hits; AID 720553;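 active = maximum activity change below -70%; inconclusive = maximum activity change from -70% to -50%; inactive = maximum activity change above -50%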;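 note: thallium influx rate constant from kinetic fluorescence after stimulation buffer; % is set by controls: 0 for no effect and ±100 for the full control effect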
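Channel expression came from 3.1 mutant virus (1.77 x 10^8 /mL) applied to suspended U2OS cells for 4 h. Flux was tracked with FluxOr dye plus Red40 quencher, and kinetic rate constants normalized to controls.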
TRHR PAM – TRH receptor (human) allosteric enhancement. AID 493056. enhancement, % at 2 µM. TRHR cells, fluo-8 calcium fluorescence, EC20 TRH enhancement. 360,000 compounds, 0.66% hits; in the data active = enhancement above about 30%; note: 0% is about no effect
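Enhancer read-out: after compound pinning and an initial kinetic agonist-mode read, an EC20 of TRH (10 nM final) was injected and fluo-8 calcium signal (Ex 480/Em 530) followed at 1 s/cycle for 100 cycles in TRHR-expressing cells.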
TRHR agonist – activates the human TRH receptor; 360,000 compounds, 0.18% hits; activation, % at 2 µM; TRHR cells, calcium flux fluo-8, FDSS agonist mode; P34981; in the data active = activation above about 30%; note: 0% is about no effect
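Read-out: compound-evoked intracellular calcium rise in TRHR cells, fluo-8 dye, kinetic FDSS fluorescence at 1 s/cycle following a 10-cycle baseline. Cells cultured overnight before dye loading (30 min–1.5 h, RT).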
hERG WT inh – inhibitors of human wildtype KCNH2 potassium channel; Q12809; U2OS, BacMam KCNH2, thallium flux FluxOr; hits give low values; activity change, % at 1.84 µM; 340,000 compounds, 0.37% hits;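 active = maximum activity change below -70%; inconclusive = maximum activity change between -70% and -50%; inactive = maximum activity change above -50%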; note: % is set by controls: 0 for no effect and ±100 for the full control effect
Target sequence (Q12809 whole entry, looked up): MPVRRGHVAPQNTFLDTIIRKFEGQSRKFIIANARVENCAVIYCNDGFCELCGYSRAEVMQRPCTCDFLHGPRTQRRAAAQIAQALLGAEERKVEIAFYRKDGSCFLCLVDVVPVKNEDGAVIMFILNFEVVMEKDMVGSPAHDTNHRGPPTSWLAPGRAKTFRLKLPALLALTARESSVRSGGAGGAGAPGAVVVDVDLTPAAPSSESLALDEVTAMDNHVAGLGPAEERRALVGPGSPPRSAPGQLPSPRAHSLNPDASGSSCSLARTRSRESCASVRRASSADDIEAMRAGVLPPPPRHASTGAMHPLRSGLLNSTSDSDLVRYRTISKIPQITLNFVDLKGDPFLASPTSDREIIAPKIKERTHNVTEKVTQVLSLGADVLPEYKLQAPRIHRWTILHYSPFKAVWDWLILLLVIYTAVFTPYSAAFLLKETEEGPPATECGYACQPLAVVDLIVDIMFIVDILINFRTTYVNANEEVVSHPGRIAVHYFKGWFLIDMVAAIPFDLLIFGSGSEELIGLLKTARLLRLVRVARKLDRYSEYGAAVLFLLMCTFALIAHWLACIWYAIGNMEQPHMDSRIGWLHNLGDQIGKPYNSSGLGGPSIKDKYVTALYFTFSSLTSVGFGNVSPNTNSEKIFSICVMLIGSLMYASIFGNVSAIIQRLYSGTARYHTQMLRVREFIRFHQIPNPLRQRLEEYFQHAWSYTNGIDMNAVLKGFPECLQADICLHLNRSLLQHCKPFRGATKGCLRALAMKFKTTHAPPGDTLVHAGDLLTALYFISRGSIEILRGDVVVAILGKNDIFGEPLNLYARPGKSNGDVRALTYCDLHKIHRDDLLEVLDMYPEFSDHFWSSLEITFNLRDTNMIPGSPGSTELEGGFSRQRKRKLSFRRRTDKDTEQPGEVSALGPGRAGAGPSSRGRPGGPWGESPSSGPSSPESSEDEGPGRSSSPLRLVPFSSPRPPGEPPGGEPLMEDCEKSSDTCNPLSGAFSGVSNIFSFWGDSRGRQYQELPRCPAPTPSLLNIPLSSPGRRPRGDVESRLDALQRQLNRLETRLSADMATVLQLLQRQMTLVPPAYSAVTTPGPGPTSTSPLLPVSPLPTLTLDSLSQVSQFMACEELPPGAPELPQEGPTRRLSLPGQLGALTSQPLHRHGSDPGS
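U2OS cells transduced with wild-type KCNH2 virus are loaded with FluxOr dye for 45 min, and thallium flux is measured in kinetic reads before and after stimulation buffer. Rate constants are normalized to DMSO controls.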
* hit, by the source's call; ? = inconclusive; / = not tested or not shown; ! = not active in a repeat.

SMILES	TRPML1 agonist	TRPML1 blocker	KCNH2 3.1 inh	TRHR PAM	TRHR agonist	hERG WT inh
Cc1cccc(Nc2nc(N)nc(CN3CCN(c4ccccc4F)CC3)n2)c1	2	8	-80*	/	/	25
COc1ccccc1CN(C)C(=O)C(NC(=O)Cc1cccc2ccccc12)C(C)C (centres undefined)	1	6	12	-1	-1	-6
N#Cc1ccc(C=NN2CCCCCC2)cc1	2	24	0	/	/	-1
N#C/C(=C\c1ccc(/C=C(/C#N)c2nn(CCO)c(N)c2C#N)cc1)c1nn(CCO)c(N)c1C#N	0	-22	7	1	1	-3
CCOc1ccc(NC(=O)NCCN2CCN(c3cccc(C)c3C)CC2)cc1	-1	-2	-89*	-2	1	36
Cc1ccc(NC(=O)/C(=C/c2cccc([N+](=O)[O-])c2)NC(=O)C2CCCCC2)cc1	1	12	-79*	3	0	19
Cc1cc(C)c2c(c1)C1C=CCC1C(C(=O)O)N2 (centres undefined)	0	8	/	-3	1	/
COc1ccccc1CN1CCCCC1C(=O)O (centres undefined)	-1	4	-9	41*	0	4
CCOc1cc(/C=C2\SC(=S)N(Nc3ccccc3)C2=O)ccc1O	22	47	-30	-2	35*	-4
C[C@H]1CN([C@@H](C)CO)C(=O)CCCn2cc(nn2)CO[C@@H]1CN(C)C(=O)Nc1ccc(N2CCCCC2)cc1	-1	-4	8	/	/	3
O=S(=O)(N/N=C1\CC(c2ccccc2)Oc2ccccc21)c1ccccc1 (centres undefined)	2	52	-4	-7	0	-11
CCc1ccccc1N(C)S(=O)(=O)c1ccc2[nH]cc(C(=O)N3CCc4ccccc43)c(=O)c2c1	1	-13	-85*	-3	0	-24
COc1ccc(-c2cnc(C(N)=O)c(=O)[nH]2)cc1	0	1	2	/	/	4
O=C(CN1CCN(c2ccc(O)cc2)CC1)NC(c1ccccc1)c1ccccc1	1	2	-22	0	1	26
COc1ccccc1N1CCN(C(=O)CSc2nc3ccccc3nc2N2CCCCC2)CC1	0	-1	-4	-1	0	-11
Cc1csc2nc(NC(=O)c3ccccc3)sc(=O)c12	0	58	-79*	0	-1	-2
COc1ccc(Cl)cc1NC(=O)CN1C(=O)NC(Cc2c[nH]c3ccccc23)C1=O (centres undefined)	2	-1	1	/	/	13
CCOC(=O)c1cnc2c(ccc3ccccc32)c1Nc1ccc(N(C)C)cc1	1	5	/	-12	0	/
OCc1c(OCc2cccc(F)c2)ccc2ccccc12	/	/	-81*	2	0	-3
O=C(CN1N=C(c2ccc(Cl)cc2)CCC1=O)NCCc1ccc(Cl)cc1	0	-19	/	-1	0	/
Cc1ccc(S(=O)(=O)N2C=CC(C(F)(F)F)=NCC2)cc1	0	12	13	0	1	-76*
O=C(c1cccs1)N1CCN(C(=O)c2cn(-c3ccccc3)nc2-c2ccccc2)CC1	0	82	-172*	/	/	-129*
CCCCOP(=O)(OCCCC)C1(NS(=O)(=O)c2ccccc2)C=CC(=O)c2ccccc21 (centres undefined)	1	10	-82*	-3	0	-12
Cc1nnc(SCCn2c(N3CCN(C)CC3)nc3c2c(=O)[nH]c(=O)n3C)s1	-1	6	-9	41*	0	4
Cc1onc(-c2ccccc2)c1C(=O)Nc1nc(-c2cc(F)ccc2F)cs1	0	-5	3	-12	0	8
SMILES	TRPML1 agonist	TRPML1 blocker	KCNH2 3.1 inh	TRHR PAM	TRHR agonist	hERG WT inh
COc1ccc(-n2ncc(C(C)NS(=O)(=O)c3ccc(C(C)=O)cc3)c2C)cc1 (centres undefined)	1	-1	-4	-2	-1	4
Cc1cccc(-c2sc(Nc3ccccc3)n[n+]2-c2ccc(F)cc2)c1	0	4	-92*	-2	0	-13
COc1ccccc1NC(=S)NCc1ccccn1	0	-10	21	0	0	3
NC(=O)CCCn1c(C(=O)c2cc(Cl)c(N)c(Cl)c2)c2ccc(C(F)(F)F)cc2[n+]1[O-]	0	-7	-85*	5	-1	4
Cc1ccc(Cc2nc3ccccc3nc2SCC(=O)N2CCN(c3ccccc3F)CC2)cc1	-1	15	/	-5	0	/
Cc1nnc2c3ccccc3c(-c3ccc(O)cc3)nn12	0	-3	2	13	0	-12
CC(=O)Nc1ccc(NC(=O)c2ccc(-c3ccccc3Cl)o2)cc1	0	-7	-6	33*	0	-6
CC(=O)NC1CC2CCCC(C1)N2C(=O)Nc1ccc(Cl)cc1 (centres undefined)	-1	-5	-2	/	/	-2
O=[S+]([O-])(c1ccc2c(c1)OCCO2)N1CCN([S+](=O)([O-])c2ccc(F)cc2Br)CC1	/	/	/	-3	0	/
CCN(CC)CCSc1nc2ccccc2n1Cc1ccccc1	-1	27	-75*	-1	0	?
CC(=O)N(C)c1ccc(/C=C2\C=Cc3ccccc32)cc1	-1	/	/	/	/	/
O=C(Nc1ccc2nc(SCCOc3ccccc3Cl)sc2c1)c1cccs1	0	-9	/	3	1	/
Cc1nnc2c3ccccc3c(-c3cccs3)nn12	1	-5	-85*	2	0	-4
Cc1ccc(/C=N/NC(=O)CN2CCN(S(=O)(=O)c3ccc(Br)cc3)CC2)s1	3	-6	-19	-4	-1	-2
C#CCOCCOCCOCCNc1nc(N2CCN(C(=O)[C@H](CCCCN)n3cc([C@@H](N)C(C)CC)nn3)CC2)nc(N2CCN(C(=O)[C@H](CCCCN)n3cc([C@@H](N)CO)nn3)CC2)n1 (some centres undefined)	/	/	/	37*	0	/
COc1ccc(C2=CCCC2)c(OC)c1	1	10	10	/	/	21
Cc1ccnc(N2CCC(C(=O)NCc3ccc4c(c3)OCO4)CC2)n1	-1	24	-16	-1	0	-195*
N=c1c2c(-c3ccccc3)c(-c3ccccc3)n(Cc3ccco3)c2ncn1Cc1ccco1	13	46	-93*	-1	6	?
COc1ccccc1-c1ccc(/C=C2\C=CC(=O)O2)o1	84*	-17	-25	4	73*	-7
Fc1ccc(C2N(c3ccccc3)C(=S)N3CCCN23)cc1 (centres undefined)	3	-10	-100*	8	0	-110*
COC(=O)c1ccc(Cn2nnc3c(=O)[nH]c(C4CCCN(S(=O)(=O)c5ccccc5Cl)C4)nc32)cc1 (centres undefined)	-1	0	-20	30*!	1	0
COc1ccc(C2=NOC(Cn3nc(C(=O)NCc4ccc(C)cc4)cc3-c3ccccc3)C2)cc1 (centres undefined)	-1	36	-12	2	1	-1
N#Cc1ccc(-c2ccc(OCC(O)CN3CCOCC3)cc2)cc1 (centres undefined)	1	-5	-11	20	1	0
CC(C)(C)OC(=O)[C@H](Cc1ccccc1)NC(=O)c1nc[nH]c1C(=O)NCc1ccccc1	0	-11	-107*	4	0	0
